Assay [1] has as its target CDK3/Cyclin E (Homo sapiens) (UniProt P24864+Q00526). The following applies: at 1 µM.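 Also: each figure is a mean percent inhibition of the CDK3/cyclin E complex.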
The target of assay [2] is Cyclin-dependent kinase 4 (Homo sapiens) (UniProt P11802). The following applies: at 0.1 µM.
Assay [3] has the same target. The following applies: at 1 µM.
Assay [4] concerns the target Cyclin-dependent kinase 5 (Homo sapiens) (UniProt Q00535). The following applies: at 0.1 µM.
For assay [5] the target is unchanged. Particulars: at 1 µM.
The target of assay [6] is Cyclin-dependent kinase 6 (Homo sapiens) (UniProt Q00534). Particulars: at 0.1 µM.
Sequence of Cyclin-dependent kinase 6 (Homo sapiens) (Q00534 whole entry): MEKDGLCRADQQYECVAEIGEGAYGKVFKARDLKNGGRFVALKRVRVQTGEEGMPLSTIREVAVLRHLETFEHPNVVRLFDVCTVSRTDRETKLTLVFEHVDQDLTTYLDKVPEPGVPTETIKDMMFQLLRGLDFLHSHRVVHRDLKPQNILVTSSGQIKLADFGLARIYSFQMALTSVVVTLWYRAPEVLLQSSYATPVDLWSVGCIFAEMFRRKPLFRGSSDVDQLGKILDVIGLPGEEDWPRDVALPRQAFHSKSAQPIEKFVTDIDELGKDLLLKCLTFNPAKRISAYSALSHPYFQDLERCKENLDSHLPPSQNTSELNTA
The target is the same in assay [7]. The following applies: at 1 µM.
Assay [8] has as its target Dual specificity protein kinase CLK2 (Homo sapiens) (UniProt P49760). The following applies: at 0.1 µM.
For assay [9] the target is unchanged. The following applies: at 1 µM.
Assay [10] concerns the target Dual specificity protein kinase CLK3 (Homo sapiens) (UniProt P49761). Particulars: at 0.1 µM.
The target is the same in assay [11]. The following applies: at 1 µM.
For assay [12], the target named is Dual specificity tyrosine-phosphorylation-regulated kinase 1A (Homo sapiens) (UniProt Q13627). Particulars: at 0.1 µM.
The target is the same in assay [13]. The following applies: at 1 µM.
Assay [14] deals with Dual specificity tyrosine-phosphorylation-regulated kinase 1B (Homo sapiens) (UniProt Q9Y463). Particulars: at 0.1 µM.
Sequence of Dual specificity tyrosine-phosphorylation-regulated kinase 1B (Homo sapiens) (Q9Y463 whole entry, looked up): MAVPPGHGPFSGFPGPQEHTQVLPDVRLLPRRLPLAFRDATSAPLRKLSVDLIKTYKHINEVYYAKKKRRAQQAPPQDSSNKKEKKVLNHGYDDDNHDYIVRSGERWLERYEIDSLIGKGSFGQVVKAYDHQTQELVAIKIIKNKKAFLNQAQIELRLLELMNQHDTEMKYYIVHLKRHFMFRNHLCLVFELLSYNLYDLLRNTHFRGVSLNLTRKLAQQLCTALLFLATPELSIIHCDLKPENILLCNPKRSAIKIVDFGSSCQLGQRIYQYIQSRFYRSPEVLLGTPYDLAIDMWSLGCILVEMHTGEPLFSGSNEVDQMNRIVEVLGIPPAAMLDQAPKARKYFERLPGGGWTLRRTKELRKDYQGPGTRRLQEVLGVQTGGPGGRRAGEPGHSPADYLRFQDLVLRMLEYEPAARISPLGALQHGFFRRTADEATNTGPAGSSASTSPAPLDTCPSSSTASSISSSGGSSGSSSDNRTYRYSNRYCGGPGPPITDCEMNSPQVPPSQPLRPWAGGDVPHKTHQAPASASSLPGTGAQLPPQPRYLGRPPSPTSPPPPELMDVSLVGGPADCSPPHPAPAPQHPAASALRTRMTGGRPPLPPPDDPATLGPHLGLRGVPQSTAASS
Assay [15] has the same target. Particulars: at 1 µM.
Assay [16] addresses T1, Dual specificity tyrosine-phosphorylation-regulated kinase 2 (Homo sapiens) (UniProt Q92630).
T1 sequence (whole entry): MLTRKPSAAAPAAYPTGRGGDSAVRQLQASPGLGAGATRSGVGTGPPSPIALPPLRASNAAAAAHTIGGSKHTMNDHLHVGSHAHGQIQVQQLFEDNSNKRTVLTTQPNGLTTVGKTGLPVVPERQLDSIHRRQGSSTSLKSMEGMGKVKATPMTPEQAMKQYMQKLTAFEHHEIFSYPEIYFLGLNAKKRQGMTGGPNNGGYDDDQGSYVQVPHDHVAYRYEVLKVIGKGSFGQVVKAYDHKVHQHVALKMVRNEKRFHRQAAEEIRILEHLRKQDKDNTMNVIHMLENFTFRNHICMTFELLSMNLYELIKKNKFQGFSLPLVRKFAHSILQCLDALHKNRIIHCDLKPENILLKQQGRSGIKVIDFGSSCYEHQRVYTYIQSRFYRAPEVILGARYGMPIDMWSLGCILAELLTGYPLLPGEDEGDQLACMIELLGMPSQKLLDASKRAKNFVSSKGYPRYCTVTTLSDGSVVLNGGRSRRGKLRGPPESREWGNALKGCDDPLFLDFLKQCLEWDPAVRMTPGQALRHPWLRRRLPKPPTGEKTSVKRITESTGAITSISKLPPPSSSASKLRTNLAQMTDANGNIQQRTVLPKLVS
The following applies: at 0.1 µM.

The target in assay [17] is T1, Dual specificity tyrosine-phosphorylation-regulated kinase 2 (Homo sapiens). Particulars: at 1 µM.
Assay [18] concerns the target Glycogen synthase kinase-3 alpha (Homo sapiens) (UniProt P49840). The following applies: at 0.1 µM.
For assay [19] the target is unchanged. The following applies: at 1 µM.
Assay [20] concerns the target Glycogen synthase kinase-3 beta (Homo sapiens) (UniProt P49841). Particulars: at 0.1 µM.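 Also: values are mean percent inhibition of GSK3B activity, from the GSK Published Kinase Inhibitor Set (PKIS) screening dataset.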

Sequence of Glycogen synthase kinase-3 alpha (Homo sapiens) (P49840 2-483 limits assumed): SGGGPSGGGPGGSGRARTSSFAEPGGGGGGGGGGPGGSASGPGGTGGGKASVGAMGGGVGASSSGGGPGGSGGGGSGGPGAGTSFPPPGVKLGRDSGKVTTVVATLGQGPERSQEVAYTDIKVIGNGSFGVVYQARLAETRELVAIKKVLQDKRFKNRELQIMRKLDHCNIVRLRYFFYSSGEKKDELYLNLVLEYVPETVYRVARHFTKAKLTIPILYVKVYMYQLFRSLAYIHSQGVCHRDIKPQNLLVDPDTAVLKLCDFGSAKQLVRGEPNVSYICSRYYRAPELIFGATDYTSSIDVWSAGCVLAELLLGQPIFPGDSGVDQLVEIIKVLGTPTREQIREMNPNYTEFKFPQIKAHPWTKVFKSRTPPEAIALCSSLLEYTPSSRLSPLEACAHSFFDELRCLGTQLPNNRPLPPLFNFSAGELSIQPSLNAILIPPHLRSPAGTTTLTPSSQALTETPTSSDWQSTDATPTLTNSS
Sequence of Dual specificity protein kinase CLK2 (Homo sapiens) (P49760 whole entry, looked up): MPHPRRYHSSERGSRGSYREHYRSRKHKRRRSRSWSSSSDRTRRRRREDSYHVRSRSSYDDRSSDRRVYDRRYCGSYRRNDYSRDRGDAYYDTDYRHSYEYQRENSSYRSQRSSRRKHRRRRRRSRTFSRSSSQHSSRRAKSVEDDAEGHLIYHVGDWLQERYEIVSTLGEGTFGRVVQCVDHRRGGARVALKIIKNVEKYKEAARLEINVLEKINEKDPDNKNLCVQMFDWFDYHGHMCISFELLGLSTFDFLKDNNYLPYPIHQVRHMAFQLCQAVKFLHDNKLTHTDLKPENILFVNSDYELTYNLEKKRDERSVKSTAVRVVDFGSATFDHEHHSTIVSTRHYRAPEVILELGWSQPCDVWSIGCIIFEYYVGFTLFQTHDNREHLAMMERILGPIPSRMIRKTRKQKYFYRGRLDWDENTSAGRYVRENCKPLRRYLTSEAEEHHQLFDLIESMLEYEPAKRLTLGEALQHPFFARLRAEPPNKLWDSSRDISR
Sequence of Dual specificity protein kinase CLK3 (Homo sapiens) (P49761 whole entry, looked up): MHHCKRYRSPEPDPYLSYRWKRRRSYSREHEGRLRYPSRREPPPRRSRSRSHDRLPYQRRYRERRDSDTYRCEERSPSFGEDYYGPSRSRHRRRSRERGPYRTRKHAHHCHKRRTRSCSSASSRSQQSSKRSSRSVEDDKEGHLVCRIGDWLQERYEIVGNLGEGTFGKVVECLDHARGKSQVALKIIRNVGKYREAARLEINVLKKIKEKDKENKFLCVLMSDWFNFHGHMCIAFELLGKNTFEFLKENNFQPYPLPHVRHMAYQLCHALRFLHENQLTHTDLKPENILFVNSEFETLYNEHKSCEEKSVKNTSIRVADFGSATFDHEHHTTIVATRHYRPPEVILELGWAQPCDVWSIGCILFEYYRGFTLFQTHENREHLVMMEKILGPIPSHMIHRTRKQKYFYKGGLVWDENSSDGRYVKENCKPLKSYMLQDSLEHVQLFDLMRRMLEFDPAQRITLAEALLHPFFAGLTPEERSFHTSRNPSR
Sequence of Cyclin-dependent kinase 4 (Homo sapiens) (P11802 whole entry): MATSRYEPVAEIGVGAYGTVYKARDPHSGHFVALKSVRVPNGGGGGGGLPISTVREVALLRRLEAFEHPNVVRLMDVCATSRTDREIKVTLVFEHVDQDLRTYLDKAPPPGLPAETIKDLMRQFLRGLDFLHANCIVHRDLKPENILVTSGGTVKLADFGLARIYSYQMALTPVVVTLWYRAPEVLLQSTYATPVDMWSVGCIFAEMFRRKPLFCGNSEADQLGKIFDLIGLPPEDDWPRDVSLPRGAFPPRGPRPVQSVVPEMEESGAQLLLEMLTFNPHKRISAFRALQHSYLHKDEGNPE
Sequence of Cyclin-dependent kinase 5 (Homo sapiens) (Q00535 whole entry, looked up): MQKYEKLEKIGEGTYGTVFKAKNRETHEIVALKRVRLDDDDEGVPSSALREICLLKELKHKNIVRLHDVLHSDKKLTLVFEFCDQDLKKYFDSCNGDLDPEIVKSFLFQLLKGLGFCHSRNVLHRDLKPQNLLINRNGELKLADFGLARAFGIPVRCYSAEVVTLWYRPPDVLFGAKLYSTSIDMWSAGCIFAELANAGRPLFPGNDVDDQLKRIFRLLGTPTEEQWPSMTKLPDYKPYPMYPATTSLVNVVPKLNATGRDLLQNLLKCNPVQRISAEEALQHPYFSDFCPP
Sequence of Glycogen synthase kinase-3 beta (Homo sapiens) (P49841 whole entry, looked up): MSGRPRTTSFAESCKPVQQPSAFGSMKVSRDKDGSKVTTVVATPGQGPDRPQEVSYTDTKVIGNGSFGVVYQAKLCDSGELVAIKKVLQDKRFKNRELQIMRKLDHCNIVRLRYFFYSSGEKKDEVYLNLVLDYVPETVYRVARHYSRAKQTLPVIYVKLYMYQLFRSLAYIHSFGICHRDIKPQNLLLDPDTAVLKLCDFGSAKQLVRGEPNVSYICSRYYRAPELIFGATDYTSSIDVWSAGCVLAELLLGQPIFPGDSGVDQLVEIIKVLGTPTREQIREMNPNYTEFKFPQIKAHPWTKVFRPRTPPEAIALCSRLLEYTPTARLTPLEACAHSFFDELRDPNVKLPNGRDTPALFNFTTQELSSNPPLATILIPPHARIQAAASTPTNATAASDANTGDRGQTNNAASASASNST
Sequence of CDK3/Cyclin E (Homo sapiens) (P24864 whole entry, looked up): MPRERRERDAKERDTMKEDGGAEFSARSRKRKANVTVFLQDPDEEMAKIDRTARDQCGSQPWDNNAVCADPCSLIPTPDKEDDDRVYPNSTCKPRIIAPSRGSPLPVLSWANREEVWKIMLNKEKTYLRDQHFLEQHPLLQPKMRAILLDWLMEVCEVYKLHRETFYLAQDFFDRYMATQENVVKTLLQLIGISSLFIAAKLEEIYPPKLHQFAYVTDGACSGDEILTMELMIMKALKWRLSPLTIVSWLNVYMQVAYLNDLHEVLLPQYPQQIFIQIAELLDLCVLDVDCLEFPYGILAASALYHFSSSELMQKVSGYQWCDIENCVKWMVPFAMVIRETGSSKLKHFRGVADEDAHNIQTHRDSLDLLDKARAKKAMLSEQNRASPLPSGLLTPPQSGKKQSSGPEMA
Sequence of CDK3/Cyclin E (Homo sapiens) (Q00526 whole entry, looked up): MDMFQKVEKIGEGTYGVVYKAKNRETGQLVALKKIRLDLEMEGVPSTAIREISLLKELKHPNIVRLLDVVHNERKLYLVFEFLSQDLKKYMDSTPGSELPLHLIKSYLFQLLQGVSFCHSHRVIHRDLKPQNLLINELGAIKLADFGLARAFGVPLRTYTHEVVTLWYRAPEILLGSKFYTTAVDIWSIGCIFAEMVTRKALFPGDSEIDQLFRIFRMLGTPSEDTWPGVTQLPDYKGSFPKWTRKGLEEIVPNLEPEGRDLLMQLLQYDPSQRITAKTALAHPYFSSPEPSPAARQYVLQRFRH

As to `Nc1nccc(-c2c(-c3ccc(F)cc3)ncn2C2CCC(O)CC2)n1` (stereo not given), the inhibition is -0.81% in assay [1]; 0.24% in [2]; 1.17% in assay [3]; 0.55% in assay [4]; 1.98% in assay [5]; 1.41% in assay [6]. Besides, the inhibition stood at 1.1% in assay [7]; 1.54% in assay [8]; 0.55% in assay [9]; 1.02% in [10]; 3.28% in assay [11]; 2.86% in [12]. Further, the inhibition in assay [13] is 5.97%; in [14], 3.71%; in assay [15], 5.6%; in assay [16], -1.97%; in assay [17] it was -2.78%; in assay [18], 0.95%. Also, the inhibition was 5.67% in assay [19] and 1.63% in assay [20].

For the molecule `NC(=O)c1ccc(Oc2nccc(-c3c(-c4ccc(F)cc4)ncn3C3CCNCC3)n2)cc1`, the inhibition in assay [1] was 1.23%; in [2], 3.18%; in [3], 3.14%; in assay [4], 1.5%; in assay [5], 1.61%; in assay [6] it was -4.69%. The inhibition is -0.8% in assay [7]; 1.44% in assay [8]; 6.51% in assay [9]; 2.43% in [10]; 1.67% in assay [11]; 3.41% in assay [12]. Further, the inhibition in assay [13] was 5.23%; in assay [14], 0.33%; in assay [15], -0.41%; in [16] it was 4.43%; in [17], 9.4%; in assay [18], 2.18%. Moreover, the values for the inhibition in assay [19] and in assay [20] were 3.39% and 2.57%, respectively.

In the case of `CS(=O)(=O)CCNCc1cc(-c2cc3c(Nc4ccc(OCc5cccc(F)c5)c(Cl)c4)ncnc3s2)cs1`, the inhibition in assay [1] was -0.74%; in assay [2], 2.57%; in [3] it was 4.29%; in assay [4] it was 0.44%; in [5], 0.56%; in assay [6], -2.32%. The inhibition was -0.13% in assay [7]; 2.41% in [8]; 2.14% in [9]; 2.21% in assay [10]; 0.02% in assay [11]; 2.31% in [12]. The inhibition in [13] is 3.13%; in assay [14] it was -1.81%; in [15] it was -0.61%; in [16] it was 3.75%; in assay [17] it was 8.37%; in assay [18], 2.31%. Moreover, the inhibition in assay [19] turned out to be 2.97%; in assay [20] it was 1.53%.

Regarding `CCS(=O)(=O)c1ccc(OC)c(Nc2ncc(-c3cccc(-c4ccccc4F)c3)o2)c1`, the inhibition is 1.22% in [1]; 0.53% in [2]; -0.45% in assay [3]; 0.5% in assay [4]; 3.33% in assay [5]; 0.01% in assay [6]. Further, the inhibition in [7] turned out to be 1.94%; in assay [8], 5.83%; in [9], 36.9%; in assay [10], 2.7%; in [11], 13.9%; in assay [12] it was 3.84%. The inhibition was determined as 26% in assay [13]; 3.9% in assay [14]; 18.5% in assay [15]; 1.46% in assay [16]; 10.3% in [17]; 2.37% in [18]. Also, the values for the inhibition in assay [19] and in assay [20] were 9.24% and 1.65%, respectively.

As for `CN(c1ccc(NC(=O)Nc2c(Cl)cccc2Cl)cc1)c1ccnc(Nc2cccc(CS(C)(=O)=O)c2)n1`, the inhibition in [1] is -0.7%; in assay [2] it was -0.86%; in assay [3] it was -0.25%; in [4], 0.43%; in [5], 1.99%; in assay [6], 3.57%. The inhibition in assay [7] was -0.75%; in assay [8], 3.63%; in [9], 5.49%; in [10], -0.2%; in assay [11] it was 1.23%; in assay [12], -0.53%. Also, the inhibition in [13] was 0.63%; in assay [14], -0.2%; in [15], 1.52%; in [16], 2.28%; in assay [17], 1.29%; in assay [18], 4.09%. The results for the inhibition in [19] and in assay [20] were 10% and 4.11%, respectively.

As to `CCC(=O)Nc1ccc(C)c(-c2ccc(C(=O)NCC3CC3)cc2)c1`, the inhibition in assay [1] is -2.39%; in [2] it was 3.38%; in assay [3], 5.05%; in assay [4], 1.58%; in [5], 1.54%; in assay [6] it was 0.4%. For the same molecule, the inhibition in [7] was 0%; in assay [8] it was 0.05%; in assay [9] it was -0.08%; in [10], 0.16%; in [11], -0.21%; in [12], 1.98%. In addition, the inhibition was 3.18% in assay [13]; -0.71% in assay [14]; 0.18% in assay [15]; 3.11% in assay [16]; 2.91% in [17]; 1.84% in assay [18]. The figures for the inhibition in [19] and in [20] were 3.42% and 0.54%, respectively.

Broadly, the inhibition is the change of the read-out against control, counted positive when it falls.

The values above are taken from ChEMBL document CHEMBL1961873, “Compounds: GSK PKIS; Assays: Nanosyn kinase panel” (2012).
